Assay [1] concerns Wnt5a (protein binding on small-molecule microarray). Kind of assay: small molecules binding Wnt5a protein – biophysical, small-molecule microarray, 635/667 nm fluorescence, primary screen (AID 1142).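 Note: fluorescence read at 667 nm with signal to noise per printed feature.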 The settings on record: 635 nm fluorescence, higher = more signal.
The nature of assay [2]: ATP-based viability of Huh7 replicon cells – cell-based, CellTiter-Glo luminescence, basal, 48 h, cytotoxicity control for HCV replication inhibitor project, primary screen (AID 1143).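 Note: Huh7 hepatoma cells carrying a hepatitis C replication reporter with no stimulus; test concentration not given here.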 The following applies: higher = more signal, called active from +8 up or from −8 down. A general note: A replicon is a self-replicating genome or part of one, used to study replication in cells.

Assay [3] can be described thus: Pseudomonas biofilm growth suppression – PAO1 strain, BacTiter-Glo luminescence, LB-PBS, primary screen (AID 1144). The settings on record: P. aeruginosa PAO1 biofilm, 12 h, higher = more signal.
A short description of assay [4]: basal CRE-LacZ reporter activity in PC12 – cell-based, unstimulated, primary screen (AID 1145). The settings on record: no forskolin, luminescence, 4.5 h, higher = more signal, called active from +8 up or from −8 down.
Assay [5] is described as follows: forskolin-driven CRE-LacZ activity in PC12 – cell-based, CRE-LacZ reporter, forskolin-stimulated, primary screen (AID 1146).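 Note: PC12 cells with 6xCRE LacZ reporter stimulated by forskolin 10 µM; beta-galactosidase reporter signal reflecting CREB driven transcription.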 The settings on record: luminescence, 4.5 h, higher = more signal, called active from +8 up or from −8 down.
In assay [6] the target is Streptavidin (Streptomyces avidinii) (UniProt P22629). Kind of assay: compounds binding control protein streptavidin – biophysical, small-molecule microarray, 635/667 nm fluorescence, artefact control for SMM compound annotation, primary screen (AID 1147).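 Note: signal reflects streptavidin binding to arrayed compounds as a control protein.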 The settings on record: higher = more signal.
Assay [7] can be described thus: probe aInhba binding on compound microarray – biochemical, small-molecule microarray, 635/667 nm fluorescence, primary screen (AID 1148).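 Note: score merges 667nm spot fluorescence with signal-to-noise for antibody binding to printed compounds.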 The settings on record: higher = more signal.
Assay [8] addresses Torsin-1A (Homo sapiens) (UniProt O14656). Kind of assay: TOR1A wild-type binding on microarray – cell lysate, small-molecule microarray, lysate, 635/667 nm, primary screen (AID 1149). The following applies: COS7 hTOR1A-WT lysate, 635 nm fluorescence, higher = more signal.
The target is the same in assay [9]. The assay is described as follows: torsin A mutant lysate binding on microarrays – cell lysate, small-molecule microarray, COS7 lysate, 635/667 nm fluorescence, primary screen (AID 1150).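 Note: score pools 667 nm emission and signal to noise measuring lysate protein binding.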 The following applies: COS7 hTOR1A mutant lysate, 635 nm fluorescence, higher = more signal.
The subject of assay [10] is Sonic hedgehog protein (Shh). The assay is described as follows: Sonic hedgehog microarray binding compounds – biochemical, small-molecule microarray, 635/667 nm fluorescence, primary screen (AID 1151).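 Note: Shh protein binding to compounds spotted on small-molecule microarray slides; score combines spot fluorescence intensity with signal-to-noise across triplicate slides.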 The settings on record: 635 nm fluorescence, higher = more signal.
Assay [11] in a line: optical density shifts of acrAB sulA E. coli – strain DRC41, OD650, 48 h, E. coli filamentation inducer project, primary screen (AID 1152).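 Note: E. coli MC1000 strain DRC41 lacking acrAB efflux pump and sulA.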 The settings on record: higher = more signal, called active from +8 up or from −8 down.
The nature of assay [12]: probe aLefty1 binding on compound microarray – biochemical, small-molecule microarray, 635/667 nm fluorescence, primary screen (AID 1153).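 Note: score merges spot fluorescence with signal-to-noise ratio from the scanned slide images.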 The following applies: higher = more signal.
Assay [13] is described as follows: plasmodial surface anion channel blockers, osmotic lysis – cell-based, P. falciparum Indochina, OD700, 1 h, primary screen (AID 1154). The settings on record: P. falciparum Indochina infected RBC osmotic lysis, higher = more signal, called active from +8 up or from −8 down.
Assay [14] in a line: plasmodial surface anion channel blockers, osmotic lysis – cell-based, P. falciparum Indochina, OD700, 2 h, primary screen (AID 1155).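 Note: lysis reports solute entry through the parasite surface anion channel PSAC.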 The following applies: P. falciparum Indochina infected erythrocytes, higher = more signal, called active from +8 up or from −8 down.
The nature of assay [15]: changes in parasitized red cell lysis, either direction – P. falciparum Indochina, OD700, 3 h, PSAC antagonist project, primary screen (AID 1156). The settings on record: P. falciparum-infected erythrocytes, osmotic lysis, higher = more signal, called active from +8 up or from −8 down.
The nature of assay [16]: plasmodial surface anion channel blockers, osmotic lysis – cell-based, P. falciparum Indochina, OD700, 18 h, primary screen (AID 1157). The following applies: P. falciparum Indochina infected erythrocytes, osmotic lysis OD700, 18 h; higher = more signal, called active from +8 up or from −8 down.
Assay [17] is described as follows: S6 kinase pathway phospho-S6 level changes – cell-based, A549, cytoblot, luminescence, serum-stimulated, primary screen (AID 1158).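 Note: serum-stimulated A549 lung adenocarcinoma cells; signal is phosphorylated S6 detected by cytoblot immunostaining with HRP secondary.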 The settings on record: 5 h, higher = more signal.
Assay [18] concerns the target NADPH oxidase 2 (Homo sapiens) (UniProt P04839). The assay is described as follows: compounds shifting NOX2 Amplex Red fluorescence – cell-based, HEK293-NOX2, PMA-stimulated, NOX inhibitor project, primary screen (AID 1159). Note: test concentration not given here. The following applies: 45 min, higher = more signal, called active from +8 up or from −8 down.
The target of assay [19] is NADPH oxidase 4 (Homo sapiens) (UniProt Q9NPH5). Kind of assay: compounds shifting NOX4 Amplex Red fluorescence – cell-based, HEK293-NOX4, tetracycline-induced, NOX inhibitor project, primary screen (AID 1160). The settings on record: HEK293-NOX4, Amplex Red H2O2 fluorescence, 45 min; higher = more signal, called active from +8 up or from −8 down.
Assay [20] concerns the target NADPH oxidase 5 (Homo sapiens) (UniProt Q96PH1). The assay is described as follows: compounds shifting NOX5 Amplex Red fluorescence – cell-based, HEK293-NOX5, NOX inhibitor project, primary screen (AID 1161). The settings on record: HEK293-NOX5, ionomycin, 45 min, higher = more signal.

The source made the active and inactive calls. Unless noted, the rule behind the calls is not given here.

Chain of NADPH oxidase 4 (Homo sapiens) (Q9NPH5 whole entry, looked up): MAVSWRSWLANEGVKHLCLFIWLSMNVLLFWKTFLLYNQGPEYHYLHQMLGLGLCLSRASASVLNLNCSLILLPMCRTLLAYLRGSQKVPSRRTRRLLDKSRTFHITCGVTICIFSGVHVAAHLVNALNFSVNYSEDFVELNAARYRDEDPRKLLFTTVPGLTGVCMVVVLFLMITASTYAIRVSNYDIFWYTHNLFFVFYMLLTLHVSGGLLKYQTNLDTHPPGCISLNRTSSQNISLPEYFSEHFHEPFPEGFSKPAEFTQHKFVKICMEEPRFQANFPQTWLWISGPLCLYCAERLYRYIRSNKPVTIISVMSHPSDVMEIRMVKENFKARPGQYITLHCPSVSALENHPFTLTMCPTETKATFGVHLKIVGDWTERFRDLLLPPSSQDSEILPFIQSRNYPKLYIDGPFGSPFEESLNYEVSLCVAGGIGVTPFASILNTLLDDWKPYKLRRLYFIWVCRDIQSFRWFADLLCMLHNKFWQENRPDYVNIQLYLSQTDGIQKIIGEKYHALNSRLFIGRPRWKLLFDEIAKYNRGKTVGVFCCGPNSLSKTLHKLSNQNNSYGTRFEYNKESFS
Chain of NADPH oxidase 2 (Homo sapiens) (P04839 whole entry, looked up): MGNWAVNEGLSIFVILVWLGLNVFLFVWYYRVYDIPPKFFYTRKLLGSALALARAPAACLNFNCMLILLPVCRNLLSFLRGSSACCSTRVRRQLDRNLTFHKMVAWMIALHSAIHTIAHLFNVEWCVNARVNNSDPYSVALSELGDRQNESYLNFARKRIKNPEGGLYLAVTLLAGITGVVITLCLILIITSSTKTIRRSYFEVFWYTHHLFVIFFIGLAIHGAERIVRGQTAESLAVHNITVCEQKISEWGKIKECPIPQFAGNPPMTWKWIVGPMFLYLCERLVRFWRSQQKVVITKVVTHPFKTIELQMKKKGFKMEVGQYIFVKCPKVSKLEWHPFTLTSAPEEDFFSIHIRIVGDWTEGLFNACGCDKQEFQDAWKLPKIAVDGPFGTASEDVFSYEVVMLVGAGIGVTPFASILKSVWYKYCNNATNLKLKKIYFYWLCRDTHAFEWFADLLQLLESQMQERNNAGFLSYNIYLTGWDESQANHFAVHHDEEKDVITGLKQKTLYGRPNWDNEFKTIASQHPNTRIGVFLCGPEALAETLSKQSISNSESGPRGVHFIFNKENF
Chain of NADPH oxidase 5 (Homo sapiens) (Q96PH1 whole entry, looked up): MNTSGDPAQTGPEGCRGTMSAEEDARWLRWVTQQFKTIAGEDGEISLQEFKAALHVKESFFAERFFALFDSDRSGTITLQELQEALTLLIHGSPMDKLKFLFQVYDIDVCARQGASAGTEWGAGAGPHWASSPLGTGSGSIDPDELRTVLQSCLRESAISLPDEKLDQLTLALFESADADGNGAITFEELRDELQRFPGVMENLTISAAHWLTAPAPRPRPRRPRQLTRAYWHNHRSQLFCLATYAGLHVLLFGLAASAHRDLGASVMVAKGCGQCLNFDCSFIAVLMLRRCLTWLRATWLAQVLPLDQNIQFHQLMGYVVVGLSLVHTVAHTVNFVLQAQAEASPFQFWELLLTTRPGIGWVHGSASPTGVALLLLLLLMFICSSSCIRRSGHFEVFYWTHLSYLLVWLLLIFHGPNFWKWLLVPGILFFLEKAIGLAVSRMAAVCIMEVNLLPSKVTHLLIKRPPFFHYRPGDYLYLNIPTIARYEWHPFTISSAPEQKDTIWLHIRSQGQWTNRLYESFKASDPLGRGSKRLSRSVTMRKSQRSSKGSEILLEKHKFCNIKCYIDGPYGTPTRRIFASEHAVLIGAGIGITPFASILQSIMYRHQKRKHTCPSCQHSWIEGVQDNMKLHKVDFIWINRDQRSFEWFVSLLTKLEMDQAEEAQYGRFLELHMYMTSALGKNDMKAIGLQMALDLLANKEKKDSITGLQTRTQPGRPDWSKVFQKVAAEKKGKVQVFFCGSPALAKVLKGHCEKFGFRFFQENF
Chain of Torsin-1A (Homo sapiens) (O14656 whole entry, looked up): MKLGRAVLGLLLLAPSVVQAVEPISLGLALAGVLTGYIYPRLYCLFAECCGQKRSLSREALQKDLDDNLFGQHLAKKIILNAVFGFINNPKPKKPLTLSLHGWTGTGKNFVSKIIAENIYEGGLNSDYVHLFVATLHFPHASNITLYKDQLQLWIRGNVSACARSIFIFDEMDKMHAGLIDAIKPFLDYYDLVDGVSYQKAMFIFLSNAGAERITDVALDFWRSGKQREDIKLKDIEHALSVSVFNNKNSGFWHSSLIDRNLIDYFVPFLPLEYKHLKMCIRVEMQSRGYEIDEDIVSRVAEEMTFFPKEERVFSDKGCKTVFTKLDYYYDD
Chain of Streptavidin (Streptomyces avidinii) (P22629 whole entry, looked up): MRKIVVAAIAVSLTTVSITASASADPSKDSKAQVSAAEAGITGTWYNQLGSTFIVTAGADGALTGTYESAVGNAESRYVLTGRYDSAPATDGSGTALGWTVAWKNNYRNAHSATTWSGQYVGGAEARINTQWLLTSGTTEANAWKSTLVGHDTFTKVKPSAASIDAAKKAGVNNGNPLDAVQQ

For `C=C(COC)C(=O)CC[C@H](OC(=O)c1ccccc1-c1ccccc1C(=O)O)c1cccc(OCCO)c1`, the composite z-score was 2.01 in assay [1]; -1.8 in assay [6]; -0.0332 in assay [7]; 2.33 in [8]; 2.6 in [9]; 2.34 in assay [10]. In addition, the composite z-score in assay [12] stood at 0.333. Further, the z-score is -8.1 (active) in assay [2]; -0.805 (inactive) in assay [3]; 0.102 (inactive) in assay [4]; 0.683 (inactive) in assay [5]; 0.0418 (inactive) in assay [11]; 3.26 (inactive) in [13]. Moreover, the z-score in assay [14] is 1.91 (inactive); in assay [15], 0.281 (inactive); in [16], 1.36 (inactive); in assay [17], 0.29; in assay [18], 0.635 (inactive); in assay [19], 0.112 (inactive). For the same compound, the z-score in assay [20] was -2.96.

With `CCOC(=O)C[C@H]1[C@H](OC(=O)c2cc3ccccc3oc2=O)[C@@H](NC(=O)C2CCCCC2)c2cc(OCCCO)ccc2N1C(=O)c1ccc2ccccc2n1`, the composite z-score in [1] is 0.156; in [6] it was 0.449; in [7], -0.0719; in assay [8], 0.16; in [9], 0.11; in assay [10], 0.526. In assay [12], this compound displayed a composite z-score of -0.0547. Also, the z-score is -0.271 (inactive) in [2]; -0.686 (inactive) in [3]; 6.62 (inactive) in [4]; 0.821 (inactive) in assay [5]; -0.836 (inactive) in assay [11]; 4.81 (inactive) in assay [13]. Further, the z-score in [14] is 0.491 (inactive); in assay [15] it was 0.499 (inactive); in assay [16], 0.549 (inactive); in assay [17] it was -0.725; in assay [18], 2.44 (inactive); in assay [19] it was 1.52 (inactive). In addition, in assay [20], the z-score amounted to 0.451.

For `CC1CC/C=C\[C@H]2OC34C=CCN(Cn5nnc6ccccc65)C(=O)[C@H]3N(C(C)CO)C(=O)[C@@H]4C2C(=O)O1` (stereo not given in full), the composite z-score was -0.501 in assay [1]; -0.465 in assay [6]; -0.0675 in assay [7]; -0.276 in assay [8]; -1 in assay [9]; -0.362 in assay [10]. The composite z-score in assay [12] was -0.204. Further, the z-score was 0.349 (inactive) in assay [2]; -0.182 (inactive) in assay [3]; -1.03 (inactive) in assay [4]; -0.542 (inactive) in assay [5]; 0.0838 (inactive) in [11]; 2.25 (inactive) in assay [13]. For the same compound, the z-score in assay [14] is 0.974 (inactive); in [15], 1.03 (inactive); in [16], 0.477 (inactive); in assay [17] it was 0.0801; in [18], 0.963 (inactive); in [19] it was 0.173 (inactive). In addition, in assay [20], the z-score was 1.79.

For `C=C(C)[C@@H]1CC=C(C(O)C2C=CC3C(=O)NC(=O)C3N2Nc2ccccn2)CC1` (stereo not given in full), the composite z-score was determined as 0.742 in [1]; 0.717 in assay [6]; 0.093 in assay [7]; 1.1 in assay [8]; 0.705 in assay [9]; 2.28 in [10]. This compound also registered a composite z-score in assay [12] of 0.497. For the same compound, the z-score in assay [2] was 0.715 (inactive); in [3] it was -0.555 (inactive); in [4] it was -0.14 (inactive); in assay [5] it was 0.621 (inactive); in assay [11] it was -1.56 (inactive); in assay [13], 0.671 (inactive). In addition, the z-score in assay [14] is 0.613 (inactive); in [15], 0.0385 (inactive); in assay [16], 0.876 (inactive); in assay [17], -1.11; in [18] it was -1.02 (inactive); in assay [19] it was -2.89 (inactive). Further, the z-score in assay [20] was -2.69.

(Values after PubChem BioAssay.)
